Source: the supplement of paper PMC11417369
± gives the standard deviation of the averaged measurements. In all, about 25,000 sequences were measured (“ln(normalized median fluorescence intensity)”: median about 10, highest 2% from about 12 on). This excerpt belongs to a sample that is enriched for the highest values.

The sequences below were run on PfAP2-G AP2 domain (GST-tagged) (assay: gcPBM binding intensity (ln(normalized median fluorescence intensity)); higher = stronger DNA binding).
In short: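 Plasmodium falciparum DNA-binding domains carrying a GST tag were expressed in E. coli and applied for 1 h, at about 25 μg on average, to an Agilent 4 × 180k array. The array held primer-extended double-stranded 36-bp intergenic genomic probes together with negative controls, and binding took place in 1× PBS with 1% milk, 0.2 mg/ml BSA, 0.5% salmon testes DNA and 0.03% Triton X-100. An Alexa488 anti-GST antibody detected bound protein, and the array was scanned at 488 nm. Binding intensity is taken as the highest Masliner-normalised natural-log median intensity across replicate spots of either probe orientation.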

“CCTTTCTATTGAAAATGTACATATATATTATTATAT [XGTACX_site5527]” and “ATATTTTCTAATCAATGTACTTATTCTACACATTAA [XGTACX_site5774]” are within error of each other in “gcPBM binding intensity (ln)” value: 11.1 ± 0.71 for the first, 11.3 ± 0.92 for the second.

Going from “ATGGAAATATATACATGTACATAAATATATATATAT [XGTACX_site8391]” to “TTTTACTCTTAAAATAATAAAAAATATTCACATTTA [CACACA_negctrl_site1508]”, the “gcPBM binding intensity (ln)” value falls from 11.2 ± 0.61 to 9.63 ± 0.085.

“TAAATTATAACGTGCACACATATTTAAAATGAAATG [CACACA_site2820]” and “TCTTCACCACGTGGAAGTACATAAAAAGATACACAA [XGTACX_site4747]” are within error of each other in “gcPBM binding intensity (ln)” value: 10.6 ± 0.45 for the first, 11.4 ± 0.93 for the second.

“AATTTATTAGATAGATGTACATTTTAATAAAAGTAG [XGTACX_site6819]” and “AGATATTTTTCTTAAGTACACACTAATTAGAAACTA [CACACA_site7897]” are within error of each other in “gcPBM binding intensity (ln)” value: 11.1 ± 0.67 for the first, 11.3 ± 0.93 for the second.

“CCCATATTATAGGTGTGTACATAAAAGTATATATAA [XGTACX_site3629]” and “TAACACCAAACTAAATGTACACACATACATAAATAT [XGTACX_site2201]” are within error of each other in “gcPBM binding intensity (ln)” value: 11.6 ± 0.95 for the first, 11.2 ± 0.79 for the second.

“TATATAATATATTAATGTACGTTATATGTATTCCTT [XGTACX_site6140]” and “ATAATCCTTGGACACACACACACACTAGTAAATAAA [CACACA_site4423]” are within error of each other in “gcPBM binding intensity (ln)” value: 11.2 ± 0.81 for the first, 10.9 ± 0.57 for the second.

“ATAAAAGATATTTTTACACACTTTTGATGAGATCGT [CACACA_site3053]” and “TTTTTAATCCTTTGCGCATGTAAAATTATATATTTT [TGCATGCA_site306]” are the same in “gcPBM binding intensity (ln)” value: 10.08 ± 0.057 for the first, 10.1 ± 0.11 for the second.

“TCATTTTAAGGAAAAAGTACAAAATAATATGTTCCT [XGTACX_site1903]” and “ATCTCTTAAATTTTACGTACTTATTTTATCTTCTTA [XGTACX_site8877]” are within error of each other in “gcPBM binding intensity (ln)” value: 11 ± 0.65 for the first, 11.2 ± 0.67 for the second.

Going from “AATTTCAATTTCTGTTGTACACTTTTTAATAGTAAA [XGTACX_site4085]” to “ATTATGATTTTATAGAACTGAACATTTACATTAAAT [GTGCAC_negctrl_site192]”, the “gcPBM binding intensity (ln)” value falls from 11.4 ± 0.88 to 9.855 ± 0.064.

“TAAAAATGTGGACACACACACATATTTATATTTAAT [CACACA_site6827]” and “TATCCATTATTTAAAAGTACAAAAAACGATTTACAC [XGTACX_site2979]” are within error of each other in “gcPBM binding intensity (ln)” value: 11.4 ± 0.72 for the first, 11.3 ± 0.8 for the second.

“TTAAGTATTTTACGTACACACTTATAAATGTACAGG [CACACA_site6012]” and “ATATAAAAATGTGTATGTACACACTTTATTTTTAAT [XGTACX_site5272]” are within error of each other in “gcPBM binding intensity (ln)” value: 11.7 ± 0.93 for the first, 11.4 ± 0.74 for the second.

Going from “CTACACACTTATAAATGTACAGGATTTAAGTATATG [XGTACX_site8245]” to “CATATAATAAATAATACACACATATTGGAAATATAT [CACACA_site3212]”, the “gcPBM binding intensity (ln)” value falls from 10.9 ± 0.49 to 9.98 ± 0.057.

Going from “GTCTGCATATGGATACGTACACATATATATTAATGT [XGTACX_site2260]” to “AATATATATTAATACACACACACATATATATATATA [CACACA_site3786]”, the “gcPBM binding intensity (ln)” value falls from 11.7 ± 0.91 to 10.3 ± 0.47.

“ATATGGAATAATACGCGTACACACATATATATATTA [XGTACX_site307]” and “GAATAATATGGACATACACACATATACATACATATA [CACACA_site2114]” are within error of each other in “gcPBM binding intensity (ln)” value: 11.7 ± 1 for the first, 10.9 ± 0.51 for the second.

“TATAAATACATACGTACACACAAATATTAAAATATA [CACACA_site5129]” and “TGGAATAATACGCGTACACACATATAAATATTAATA [CACACA_site6211]” are within error of each other in “gcPBM binding intensity (ln)” value: 11.5 ± 0.87 for the first, 11.7 ± 0.91 for the second.

“GTAATTATATACATACGTACATACACATATGTATAT [XGTACX_site4149]” and “TGGAATAATCCGCGTACACACATATATATATTAAGA [CACACA_site4253]” are within error of each other in “gcPBM binding intensity (ln)” value: 11.3 ± 0.65 for the first, 11.6 ± 0.87 for the second.

“TATGGAATAATACGCGTACACACATATATATATTAA [CACACA_site132]” and “TGGAATAATACGCGTACACACATATATATATTAATA [CACACA_site131]” are within error of each other in “gcPBM binding intensity (ln)” value: 11.6 ± 0.93 for the first, 11.8 ± 0.97 for the second.

First: TTAAAAATTATGGATACACACATATATATATATATT [CACACA_site2383]
Second: AGTTTTATATTTCTGAGTACTTATGAATCTAGCTCG [XGTACX_site4330]
The “gcPBM binding intensity (ln)” value of the first is lower: 10.2 ± 0.2 for the first, 11.2 ± 0.72 for the second.

Compared with “TGGTGATATACGAAATGTACGCAAATCACAAAATAA [XGTACX_site8836]”, “ATTAAAAAAAAAAAAAAAAAACAAAAAAAAAAAAAA [CACACA_negctrl_site1187]” is lower in “gcPBM binding intensity (ln)” value: 11.5 ± 0.98 for the first, 9.62 for the second.

First: ACTTGTAAGAAACACACACACACACCCATATATATA [CACACA_site796]
Second: CTGAACCCGTTATGGTGTACATAAAATAAGACACAG [XGTACX_site3484]
The “gcPBM binding intensity (ln)” value of the first is lower: 10.2 ± 0.14 for the first, 11.6 ± 0.96 for the second.

“TTTTTAAAACATCACTGTACCCGTTATGGTGAACAT [XGTACX_site3483]” and “TTTTATTATTAAACATGTACCCATATTATTGTTATG [XGTACX_site5563]” are within error of each other in “gcPBM binding intensity (ln)” value: 11.7 ± 1.2 for the first, 11.2 ± 0.56 for the second.

First: TATATATATATATATAGTACATATTAATTAATTTAT [XGTACX_site8198]
Second: CCTAAAAAAAAGAAATGATATACATATGTATATATA [GTGCAC_negctrl_site100]
The “gcPBM binding intensity (ln)” value of the first is higher: 10.8 ± 0.63 for the first, 9.685 ± 0.064 for the second.

“ATAAAAATAAAAAGATGTACGTATTTTTTTTTTTTT [XGTACX_site5329]” and “TAAATAGATGTTTTATGTACGTATAAATAAAAAAAA [XGTACX_site3412]” are within error of each other in “gcPBM binding intensity (ln)” value: 11.6 ± 0.91 for the first, 11.7 ± 0.88 for the second.

“TATATAATATATTTATGTACGTATTTAAAAATTTAT [XGTACX_site160]” and “AATAGTAAAAATCACTGTACGTTTATTTTTAAAATG [XGTACX_site1035]” are within error of each other in “gcPBM binding intensity (ln)” value: 11.6 ± 0.98 for the first, 11.7 ± 0.91 for the second.

“TTTATTTTGATTTAATGTACAAATAGTAAAACAAAA [XGTACX_site4789]” and “AAATTTAGTAAAAAATGTACGTAAAATGTAAAATAT [XGTACX_site1314]” are within error of each other in “gcPBM binding intensity (ln)” value: 10.9 ± 0.49 for the first, 11.5 ± 0.73 for the second.

Compared with “ATTTATTTTGTTGTTGTTTTTATTTGATTGTTTTAT [CACACA_negctrl_site1275]”, “TTTTATAAATATTTTTGTACACATTTAAATATTATT [XGTACX_site4973]” is higher in “gcPBM binding intensity (ln)” value: 9.785 ± 0.007 for the first, 11.3 ± 0.59 for the second.

“TATAACATTATTTTGTGTACACATTCGGTTATATTA [XGTACX_site6310]” and “TATATATATATTATATGTACACATTTGTGAATTATT [XGTACX_site5848]” are within error of each other in “gcPBM binding intensity (ln)” value: 12 ± 1.1 for the first, 11.5 ± 0.85 for the second.

“ATTTTATAACATTCATGTACACATTTCATTTATTTG [XGTACX_site3028]” and “AACATTATTTTGTGTACACATTCGGTTATATTATAT [CACACA_site5628]” are within error of each other in “gcPBM binding intensity (ln)” value: 11.3 ± 0.77 for the first, 11.8 ± 1 for the second.

“GTTATTCTTAATTTTTGTACACATTTTTATATTATT [XGTACX_site7227]” was tested, and the “gcPBM binding intensity (ln)” value was 11.4 ± 0.7.
